Assay outcomes deposited in PubChem BioAssay by National Center for Advancing Translational Sciences (NCATS).
DRD3 antagonist: blocks the human D3 dopamine receptor; D3R cells, DiscoveRx beta-arrestin luminescence, antagonist mode; stronger effect = lower value; max response, negative = inhibition, %; actives 2.5% (n = 360,000); P35462; in the data active means max response below about -50%; inconclusive means no clear call, values can overlap the other calls; further: on the % scale 0 is the no-effect control and ±100 the full control effect
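Cells expressing the human receptor were seeded at 1500 cells/well, incubated overnight at 37 degrees C in 5% CO2, then exposed to library compounds with dopamine controls for 90 minutes at 37 degrees C before luminescent detection.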
D1 antag: antagonists of human D1 dopamine receptor; HEK293 TREx D1 cells, calcium flux, dopamine EC80; stronger effect = lower value; activity change, negative = inhibition, % at 10 µM; actives 3.2% (n = 360,000); in the data active means activity change below about -30%; further: on the % scale 0 is the no-effect control and ±100 the full control effect
Target sequence (P21728 whole entry, looked up): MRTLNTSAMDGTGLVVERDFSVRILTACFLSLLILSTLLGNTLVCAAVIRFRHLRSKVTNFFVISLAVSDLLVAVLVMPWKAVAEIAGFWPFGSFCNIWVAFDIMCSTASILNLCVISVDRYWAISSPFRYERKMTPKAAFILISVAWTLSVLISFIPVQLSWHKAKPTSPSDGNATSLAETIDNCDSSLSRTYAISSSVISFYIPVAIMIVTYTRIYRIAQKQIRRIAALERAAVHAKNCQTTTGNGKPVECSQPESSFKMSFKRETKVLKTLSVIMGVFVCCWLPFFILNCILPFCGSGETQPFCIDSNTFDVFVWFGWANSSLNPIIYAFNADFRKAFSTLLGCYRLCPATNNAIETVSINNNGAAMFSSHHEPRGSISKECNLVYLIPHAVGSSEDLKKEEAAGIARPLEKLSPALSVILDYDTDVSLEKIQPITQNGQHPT
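Compound effects on dopamine-evoked calcium signalling were measured in tetracycline-induced HEK293 Trex D1 cells. Dopamine at EC80 followed a 180 s compound pre-read, and fluorescence was tracked kinetically for 180 s more.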
DRD3 agonist: agonists of human D3 dopamine receptor | P35462 | actives 0.58% (n = 410,000) | max activation, % | D3R DiscoveRx beta-arrestin cells, luminescence, 90 min; in the data active means max activation above about 30%; further: 0% is about no effect
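Agonist-mode cell screen: cells plated at 1500/well and incubated overnight at 37 °C, then exposed to library compounds for 90 min at 37 °C. Detection reagent was added for 30–60 min at room temperature, and luminescence was read.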
D1 agonist: human D1 receptor agonism; P21728; HEK293 T-REx D1 cells, calcium flux, agonist mode; activation, % at 2 µM; actives 1% (n = 360,000); AID 504660; in the data active means activation above about 30%; further: 0% is about no effect
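Tetracycline-induced HEK293 TREx D1 cells, force-coupled to calcium signalling, were dye-loaded with a no-wash calcium kit. Compound was pin-added after a 10 s baseline. Fluorescence was read kinetically at 1 cycle/s for 180 s, with calcium rises flagged as agonism.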
D1 potentiator: human D1 dopamine receptor positive modulation | P21728 | HEK293 TREx D1 cells, calcium flux, dopamine EC20 potentiation | actives 0.036% (n = 360,000) | potentiation, % at 10 µM; in the data active means potentiation above about 30%; further: 0% is about no effect
Numbers without * were called inactive; u = inconclusive; x = no result shown. Most compounds without a hit are left out; they make up all but 6% or so of the library.

SMILES | DRD3 antagonist | D1 antag | DRD3 agonist | D1 agonist | D1 potentiator
COc1ccc(-c2noc(C3CCCN(C(=O)c4cccc(F)c4)C3)n2)cc1 (centres undefined) | 7 | -18 | 9 | 6 | -22
C=CCn1c(SCC(=O)Nc2ccc3c(c2)OCO3)nnc1-c1ccccc1 | 0 | -19 | 0 | 4 | -2
O=C(CSc1nnc(CNc2ccccc2)o1)N1CCc2ccccc21 | 14 | -24 | 44* | 5 | -1
COc1cc(NC(=O)C2CCN(S(=O)(=O)c3c(C)noc3/C=C/c3cccs3)CC2)cc(OC)c1 | x | -11 | -2 | 6 | 14
NC(=O)c1ccc(N2CCC(C(N)=O)CC2)c([N+](=O)[O-])c1 | -17 | 12 | -3 | 2 | 2
Cn1c(Sc2ccc(Br)cc2)c(C=O)c2ccccc21 | -9 | -63* | -7 | 4 | -8
COc1ccc(NC(=O)Cn2ccn(-c3ccccc3)c(=O)c2=O)cc1 | x | -2 | 2 | 0 | -2
COC(=O)c1nc(Nc2cc(F)cc(F)c2)nc(NC2CCCC2)n1 | x | 22 | x | 5 | 4
CCC(C)(C)NC(=O)c1ccc2c(c1)N(CC(=O)NC1CCCC1)C(=O)C(C)(C)O2 | -62* | 7 | -14 | 1 | -3
CC(NS(C)(=O)=O)C(c1cccs1)N1CCN(C)CC1 (centres undefined) | 10 | -2 | -1 | 2 | -1
CC1CN(CCCCOc2ccc(F)cc2)CC(C)O1 (centres undefined) | -50* | x | -18 | 0 | -6
Cc1cc(C)cc(-n2ccnc2SCC(=O)Nc2ccc(C)c(Cl)c2)c1 | x | -40* | -7 | 3 | 1
O=C(Cn1cc(CNC(=O)c2ccccc2)nn1)Nc1cc(C(F)(F)F)ccc1Cl | x | -2 | x | -1 | 1
CCOc1cc(/C=N/n2cnnc2)cc(Br)c1O | 5 | -92* | 3 | 1 | -3
CC(=O)Nc1ccc(Sc2ccc([N+](=O)[O-])o2)cc1 | -74* | x | -26 | x | x
O=C(Nc1ccccc1O)c1cc(S(=O)(=O)N2CCCC2)ccc1Cl | x | -20 | 6 | 5 | -2
COCCNC(=O)C1CCC(CNS(=O)(=O)c2cccc3nsnc23)CC1 (centres undefined) | 2 | 34 | 1 | 1 | 2
COc1cc(C(C(=O)NCC2CCCO2)N(C(=O)Cn2nnc3ccccc32)c2ccc(OC)c(OC)c2)ccc1O (centres undefined) | 15 | -80* | 16 | 0 | -4
CN1CCN(C(=O)c2cccc(COc3cc(Cl)ccc3Cl)c2)CC1 | -7 | -43* | -49 | 2 | -14
CNCCCOc1cccc(Oc2ccccc2)c1 | u | -4 | -16 | 17 | -3
COc1ccc(C(=O)NNC(=S)NC(=O)c2ccc(F)cc2)cc1Br | 92 | x | 4 | x | x
Cc1ccccc1N(CC(=O)NCc1ccco1)C(=O)CCC(=O)Nc1nccs1 | 6 | -32* | 6 | 3 | -3
CCN(CC)CCCN(c1ccccc1)C1Cc2ccccc2C1 | x | x | -8 | x | x
CC(OC(=O)c1ccc2ccccc2c1)C(=O)N(C)Cc1ccccc1 (centres undefined) | 13 | -24 | -2 | 3 | -1
CC(=O)Nc1cccc(-c2cn3ccccc3n2)c1 | -17 | 2 | 1 | 1 | 12
O=C(CCCn1c(=O)[nH]c2ccccc2c1=O)N1CCN(c2ccccc2)CC1 | x | -37* | -5 | -1 | -6
Cc1cc(OC(C)C(=O)NC2CCN(Cc3ccccc3)CC2)c2c(C)cc(=O)oc2c1 (centres undefined) | -62* | -5 | -18 | 4 | 9
COCCNCCCCOc1ccccc1-c1ccccc1 | -29 | -2 | -20 | 5 | -4
O=C(CSc1nc(-c2ccc(F)cc2)cc(C(F)(F)F)n1)NCc1cccs1 | 14 | 5 | -6 | 6 | -7
